Source: the supplement of paper PMC10849652
Of roughly 7,900 targets only a part is listed; those with a hit were picked by preference. About 0.6% of all pairs of compound and target were hits.

How the values were obtained:
Test in all cases: log2 fold change, soluble protein after heating vs DMSO (PISA); higher = thermal stabilisation; K562 cells, 10 uM, 30 min; active = over 0.2 and 3.5 SD of the protein, either way, in both replicates (recomputed)
[1] = target: YAE1 (UniProt Q9NRH1)
In short: (§1)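 Values are thermal stability changes relative to control samples and are taken from duplicates. They are stated as log2 fold changes. Before quantification by TMTpro 16plex LC-MS/MS with equalised channel sums, K562 cells at 2×10^6 cells/mL were treated with 10 μM compound for 30 min, heated in aliquots for 3 min across 48°C-58°C, pooled, extracted in PBS with 0.5% NP-40 at 4°C, and centrifuged at 21,000xg for 90 min to give the soluble supernatant.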

[2] = target: YBX1 (UniProt P67809)
In short: as §1

[3] = target: YES1 (UniProt P07947)
In short: as §1

[4] = target: YIPF4 (UniProt Q9BSR8)
In short: as §1

[5] = target: YIPF5 isoform 3 (UniProt Q969M3)
In short: as §1

[6] = target: YIPF6 (UniProt Q96EC8)
In short: as §1

[7] = target: YLPM1 (UniProt P49750)
In short: as §1

[8] = target: YOD1 (UniProt Q5VVQ6)
In short: as §1

[9] = target: YPEL5 (UniProt P62699)
In short: as §1

[10] = target: YWHAB (UniProt P31946)
In short: as §1

[11] = target: YWHAQ (UniProt P27348)
In short: as §1

[12] = target: YWHAZ (UniProt E7ESK7)
In short: as §1

[13] = target: YWHAZ (UniProt P63104)
In short: as §1

[14] = target: YY1 (UniProt P25490)
In short: as §1

[15] = target: ZADH2 (UniProt Q8N4Q0)
In short: as §1

[16] = target: ZBTB21 (UniProt Q9ULJ3)
In short: as §1

[17] = target: ZBTB43 (UniProt O43298)
In short: as §1

[18] = target: ZC3H18 (UniProt Q86VM9)
In short: as §1

[19] = target: YBX1 (UniProt C9J5V9)
In short: as §1

[20] = target: ZBTB17 isoform 2 (UniProt Q13105)
In short: as §1

Measured: log2 fold change

Chain of YIPF5 isoform 3 (Q969M3 whole entry, looked up, canonical isoform): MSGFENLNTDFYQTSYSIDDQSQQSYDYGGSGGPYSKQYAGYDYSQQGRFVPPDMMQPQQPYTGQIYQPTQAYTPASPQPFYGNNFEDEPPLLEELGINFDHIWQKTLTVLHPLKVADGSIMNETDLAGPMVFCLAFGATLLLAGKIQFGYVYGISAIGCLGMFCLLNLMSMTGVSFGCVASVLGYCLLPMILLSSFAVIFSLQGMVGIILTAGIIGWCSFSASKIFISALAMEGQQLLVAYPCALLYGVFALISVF
Chain of YBX1 (UniProt P67809) (P67809 whole entry, looked up): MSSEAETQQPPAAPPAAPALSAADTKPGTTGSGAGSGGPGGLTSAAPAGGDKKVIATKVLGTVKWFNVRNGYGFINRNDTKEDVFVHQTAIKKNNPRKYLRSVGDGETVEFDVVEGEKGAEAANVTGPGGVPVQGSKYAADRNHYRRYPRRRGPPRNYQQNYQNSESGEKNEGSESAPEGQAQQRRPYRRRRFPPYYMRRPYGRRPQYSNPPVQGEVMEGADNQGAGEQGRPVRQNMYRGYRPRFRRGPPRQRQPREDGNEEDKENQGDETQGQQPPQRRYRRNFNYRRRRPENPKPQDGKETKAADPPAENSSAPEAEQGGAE
Chain of YLPM1 (P49750 whole entry, looked up): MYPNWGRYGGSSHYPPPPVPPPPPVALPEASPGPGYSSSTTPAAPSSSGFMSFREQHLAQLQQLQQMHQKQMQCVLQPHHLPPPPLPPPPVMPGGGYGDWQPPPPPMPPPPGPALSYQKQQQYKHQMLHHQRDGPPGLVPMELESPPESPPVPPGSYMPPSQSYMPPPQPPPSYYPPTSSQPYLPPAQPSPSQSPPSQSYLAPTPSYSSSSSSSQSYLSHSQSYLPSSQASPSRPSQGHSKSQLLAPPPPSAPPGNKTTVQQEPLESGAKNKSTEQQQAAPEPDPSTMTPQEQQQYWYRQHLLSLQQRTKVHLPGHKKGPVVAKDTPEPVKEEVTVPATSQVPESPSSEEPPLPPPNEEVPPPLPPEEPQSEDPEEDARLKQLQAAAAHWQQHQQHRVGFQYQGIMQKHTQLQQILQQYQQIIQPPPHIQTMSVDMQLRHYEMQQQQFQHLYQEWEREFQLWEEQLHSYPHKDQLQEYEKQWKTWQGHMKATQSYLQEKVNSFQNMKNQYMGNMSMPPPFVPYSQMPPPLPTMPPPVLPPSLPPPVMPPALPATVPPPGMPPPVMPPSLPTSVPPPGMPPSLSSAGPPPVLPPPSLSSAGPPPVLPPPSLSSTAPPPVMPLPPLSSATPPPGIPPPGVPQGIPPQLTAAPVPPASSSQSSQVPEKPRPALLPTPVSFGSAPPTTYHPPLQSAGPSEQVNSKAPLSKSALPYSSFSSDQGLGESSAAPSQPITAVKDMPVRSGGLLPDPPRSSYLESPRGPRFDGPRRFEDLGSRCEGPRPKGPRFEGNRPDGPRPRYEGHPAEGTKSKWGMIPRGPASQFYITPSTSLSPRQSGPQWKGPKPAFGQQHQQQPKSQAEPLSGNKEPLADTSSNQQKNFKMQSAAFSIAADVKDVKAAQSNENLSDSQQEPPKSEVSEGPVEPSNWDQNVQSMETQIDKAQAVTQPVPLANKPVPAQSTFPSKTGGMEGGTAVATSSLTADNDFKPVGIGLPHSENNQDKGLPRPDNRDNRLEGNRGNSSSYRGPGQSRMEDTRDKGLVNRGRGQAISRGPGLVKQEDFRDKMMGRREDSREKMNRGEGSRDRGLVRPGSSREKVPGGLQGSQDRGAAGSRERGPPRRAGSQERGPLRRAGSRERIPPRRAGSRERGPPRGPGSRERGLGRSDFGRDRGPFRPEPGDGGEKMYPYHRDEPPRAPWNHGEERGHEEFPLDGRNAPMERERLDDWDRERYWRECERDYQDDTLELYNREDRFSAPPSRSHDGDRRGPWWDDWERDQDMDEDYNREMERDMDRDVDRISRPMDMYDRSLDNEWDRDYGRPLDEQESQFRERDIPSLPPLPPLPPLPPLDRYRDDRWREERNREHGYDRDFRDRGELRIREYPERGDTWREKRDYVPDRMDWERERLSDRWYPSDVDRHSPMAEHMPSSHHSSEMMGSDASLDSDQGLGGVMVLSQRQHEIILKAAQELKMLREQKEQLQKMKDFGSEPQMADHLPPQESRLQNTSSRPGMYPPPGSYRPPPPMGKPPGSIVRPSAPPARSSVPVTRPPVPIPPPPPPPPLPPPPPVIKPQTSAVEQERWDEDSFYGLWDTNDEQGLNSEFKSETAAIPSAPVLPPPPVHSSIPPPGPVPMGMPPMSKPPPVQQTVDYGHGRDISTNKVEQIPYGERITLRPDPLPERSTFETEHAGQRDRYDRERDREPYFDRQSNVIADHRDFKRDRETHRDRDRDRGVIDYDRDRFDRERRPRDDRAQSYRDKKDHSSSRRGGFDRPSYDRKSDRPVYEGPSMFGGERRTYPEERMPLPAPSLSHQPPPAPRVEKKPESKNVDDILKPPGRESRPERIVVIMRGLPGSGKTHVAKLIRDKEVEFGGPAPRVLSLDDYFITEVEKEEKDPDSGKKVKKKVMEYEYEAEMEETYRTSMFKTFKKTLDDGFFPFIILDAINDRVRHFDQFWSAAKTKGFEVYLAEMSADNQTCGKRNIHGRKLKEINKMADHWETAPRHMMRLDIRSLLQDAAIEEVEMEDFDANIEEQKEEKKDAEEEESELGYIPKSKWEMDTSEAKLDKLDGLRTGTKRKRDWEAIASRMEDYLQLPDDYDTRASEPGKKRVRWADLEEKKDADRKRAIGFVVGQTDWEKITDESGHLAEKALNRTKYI
Chain of YES1 (P07947 whole entry, looked up): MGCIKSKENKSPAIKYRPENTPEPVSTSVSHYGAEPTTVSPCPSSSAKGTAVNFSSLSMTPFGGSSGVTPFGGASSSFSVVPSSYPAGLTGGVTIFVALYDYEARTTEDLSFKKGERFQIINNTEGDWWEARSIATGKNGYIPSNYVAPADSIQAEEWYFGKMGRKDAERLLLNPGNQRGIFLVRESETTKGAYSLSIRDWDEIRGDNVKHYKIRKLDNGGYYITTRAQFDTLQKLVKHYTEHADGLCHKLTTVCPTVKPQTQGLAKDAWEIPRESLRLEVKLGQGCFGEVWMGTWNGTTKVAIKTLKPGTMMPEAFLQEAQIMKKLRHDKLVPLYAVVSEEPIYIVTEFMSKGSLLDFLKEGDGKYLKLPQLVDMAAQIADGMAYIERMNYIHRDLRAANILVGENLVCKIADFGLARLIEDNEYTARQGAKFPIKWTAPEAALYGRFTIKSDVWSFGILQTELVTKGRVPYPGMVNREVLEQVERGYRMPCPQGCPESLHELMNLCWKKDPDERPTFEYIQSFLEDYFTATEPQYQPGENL
Chain of YIPF6 (Q96EC8 whole entry, looked up): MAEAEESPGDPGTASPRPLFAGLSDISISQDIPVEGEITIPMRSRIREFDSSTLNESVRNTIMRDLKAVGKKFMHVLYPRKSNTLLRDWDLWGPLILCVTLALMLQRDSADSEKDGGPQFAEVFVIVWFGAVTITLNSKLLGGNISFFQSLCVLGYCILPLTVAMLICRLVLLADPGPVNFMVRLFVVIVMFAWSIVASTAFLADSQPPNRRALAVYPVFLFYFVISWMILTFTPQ
Chain of YAE1 (Q9NRH1 whole entry, looked up): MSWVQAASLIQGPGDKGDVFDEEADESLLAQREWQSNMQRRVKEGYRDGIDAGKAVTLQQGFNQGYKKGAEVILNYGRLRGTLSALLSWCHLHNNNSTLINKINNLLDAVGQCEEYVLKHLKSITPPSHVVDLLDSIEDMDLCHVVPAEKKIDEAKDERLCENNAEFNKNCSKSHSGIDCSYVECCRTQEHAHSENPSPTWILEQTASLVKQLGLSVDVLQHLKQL
Chain of ZBTB43 (O43298 whole entry, looked up): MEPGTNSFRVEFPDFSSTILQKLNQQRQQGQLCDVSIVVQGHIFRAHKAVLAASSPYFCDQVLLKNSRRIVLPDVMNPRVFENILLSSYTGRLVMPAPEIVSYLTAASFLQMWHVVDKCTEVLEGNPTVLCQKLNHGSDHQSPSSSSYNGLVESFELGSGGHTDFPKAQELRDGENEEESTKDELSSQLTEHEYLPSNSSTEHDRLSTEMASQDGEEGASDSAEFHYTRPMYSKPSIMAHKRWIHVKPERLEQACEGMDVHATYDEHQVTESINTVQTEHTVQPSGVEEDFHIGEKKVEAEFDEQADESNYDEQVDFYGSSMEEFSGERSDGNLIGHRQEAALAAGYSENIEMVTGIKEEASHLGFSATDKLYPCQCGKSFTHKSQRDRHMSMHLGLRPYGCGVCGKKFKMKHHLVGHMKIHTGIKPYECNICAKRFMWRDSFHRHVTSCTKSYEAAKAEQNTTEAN
Chain of YWHAQ (P27348 whole entry, looked up): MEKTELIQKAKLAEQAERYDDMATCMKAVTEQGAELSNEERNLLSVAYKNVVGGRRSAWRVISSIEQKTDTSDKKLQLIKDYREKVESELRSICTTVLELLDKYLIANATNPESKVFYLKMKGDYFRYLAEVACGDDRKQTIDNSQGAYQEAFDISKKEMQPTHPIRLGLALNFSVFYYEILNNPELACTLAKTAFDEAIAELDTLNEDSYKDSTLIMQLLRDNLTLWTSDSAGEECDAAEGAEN
Chain of YY1 (P25490 whole entry, looked up): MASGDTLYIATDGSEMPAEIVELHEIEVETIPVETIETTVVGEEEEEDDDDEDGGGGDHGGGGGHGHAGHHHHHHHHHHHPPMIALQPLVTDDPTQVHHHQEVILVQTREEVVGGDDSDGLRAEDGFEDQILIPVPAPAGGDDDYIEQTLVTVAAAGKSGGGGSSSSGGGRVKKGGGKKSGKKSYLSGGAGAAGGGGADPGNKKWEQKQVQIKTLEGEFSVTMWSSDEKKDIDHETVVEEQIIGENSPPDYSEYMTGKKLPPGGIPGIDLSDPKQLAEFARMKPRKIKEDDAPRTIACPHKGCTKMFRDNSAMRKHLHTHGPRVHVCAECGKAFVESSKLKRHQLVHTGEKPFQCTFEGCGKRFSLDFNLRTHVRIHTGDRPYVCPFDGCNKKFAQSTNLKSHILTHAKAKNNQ
Chain of YPEL5 (P62699 whole entry, looked up): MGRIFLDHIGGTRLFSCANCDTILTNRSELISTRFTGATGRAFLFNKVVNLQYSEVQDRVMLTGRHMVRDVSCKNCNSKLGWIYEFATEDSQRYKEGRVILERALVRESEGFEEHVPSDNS

C[C@@H](N)c1ccc(C(=O)Nc2ccnc3[nH]ccc23)cc1
inactive: [1] 0.1 | [2] 0.28 | [3] 0 | [4] -0.089 | [5] -0.077 | [6] -0.013 | [7] -0.037 | [8] -0.04 | [9] 0.163 | [10] -0.065 | [11] -0.302 | [12] 0.179 | [13] -0.178 | [14] -0.071 | [15] -0.071 | [16] 0.125 | [17] -0.013 | [18] -0.103

CC(C)N(C[C@H]1O[C@@H](n2cnc3c(N)ncnc32)[C@H](O)[C@@H]1O)[C@H]1C[C@@H](CCc2nc3cc(C(C)(C)C)ccc3[nH]2)C1 [pinometostat]
inactive: [1] 0.011 | [19] -0.093 | [2] 0.053 | [3] 0.035 | [4] -0.031 | [5] 0.016 | [6] 0.023 | [7] 0.003 | [8] -0.021 | [9] 0.068 | [10] -0.031 | [11] -0.067 | [12] -0.035 | [13] -0.026 | [14] 0.02 | [15] 0 | [16] 0.209 | [17] -0.05 | [18] 0.053

O=C1NC(=NCc2cccs2)S/C1=C\c1ccc2ncccc2c1
inactive: [1] -0.018 | [19] -0.002 | [2] -0.115 | [3] 0.094 | [4] -0.006 | [5] -0.008 | [6] 0.042 | [7] 0.057 | [8] 0.066 | [9] -0.021 | [10] 0.023 | [11] -0.201 | [12] -0.13 | [13] -0.154 | [14] -0.014 | [15] 0.042 | [16] -0.024 | [17] -0.081 | [18] 0.003

FC(F)(F)c1ccc(/C=C/c2nc(COc3ccc(CCCCn4ccnn4)cc3)co2)cc1 [mubritinib]
active: [15] -0.294
inactive: [1] -0.062 | [2] -0.031 | [3] -0.067 | [4] 0.024 | [5] 0.012 | [6] 0.036 | [7] -0.038 | [8] 0.108 | [9] -0.202 | [10] 0.045 | [11] 0.049 | [12] 0.11 | [13] 0.015 | [14] -0.055 | [20] -0.131 | [16] 0.003 | [18] -0.042

Cc1cccc(-c2[nH]c(C(C)(C)C)nc2-c2ccc3nccnc3c2)n1
inactive: [1] 0.019 | [19] -0.03 | [2] -0.11 | [3] 0.008 | [4] -0.067 | [5] -0.073 | [6] 0.047 | [7] 0.043 | [8] 0.026 | [9] 0.097 | [10] 0.021 | [11] 0.05 | [12] -0.064 | [13] 0.009 | [14] 0.039 | [15] -0.004 | [16] -0.03 | [17] -0.04 | [18] -0.029

CC(=O)c1cnc2ccc(-c3cc(Cl)c(O)c(Cl)c3)nc2c1N[C@H]1CC[C@H](CN(C)C)CC1
active: [3] -0.819 | [16] -0.42
inactive: [1] 0.078 | [19] -0.085 | [2] 0.155 | [4] -0.197 | [5] 0.023 | [6] 0.008 | [7] -0.093 | [8] -0.04 | [9] -0.173 | [10] -0.019 | [11] 0.118 | [12] -0.081 | [13] 0.06 | [14] -0.084 | [15] -0.131 | [17] 0.008 | [18] -0.155

NC(=O)c1cnc(N[C@@H]2CCCC[C@@H]2N)nc1Nc1cccc(-n2nccn2)c1
inactive: [1] -0.038 | [19] -0.031 | [2] 0.048 | [3] -0.114 | [4] 0.091 | [5] -0.016 | [6] -0.088 | [7] -0.034 | [8] -0.061 | [9] -0.019 | [10] -0.05 | [11] 0.172 | [12] -0.186 | [13] 0.108 | [14] -0.037 | [15] -0.025 | [16] -0.044 | [17] 0.092 | [18] -0.221

Cc1ccc(NC(=O)c2ccc(CN3CC[C@H](N(C)C)C3)c(C(F)(F)F)c2)cc1Nc1nccc(-c2cncnc2)n1 [bafetinib]
inactive: [1] 0.013 | [2] 0.146 | [3] 0.049 | [4] -0.045 | [5] -0.028 | [6] -0.169 | [7] 0.083 | [8] -0.07 | [9] 0.064 | [10] -0.008 | [11] -0.035 | [12] -0.131 | [13] -0.022 | [14] -0.044 | [15] -0.08 | [20] 0.07 | [16] 0.194 | [17] -0.006 | [18] 0.033

CCCCN(Cc1ccc(C(=O)NO)cc1)C(=O)Nc1ccccc1 [Nexturastat A]
inactive: [1] 0.564 | [2] 0.231 | [3] 0.142 | [4] 0.021 | [5] 0.091 | [6] -0.011 | [7] 0.046 | [8] -0.011 | [9] -0.144 | [10] -0.048 | [11] -0.063 | [12] 0.34 | [13] -0.051 | [14] 0.069 | [15] 0.005 | [16] 0.106 | [17] -0.203 | [18] 0.11

C[C@H](Nc1ncnc2nc[nH]c12)c1cc2cccc(Cl)c2c(=O)n1-c1ccccc1 [duvelisib]
inactive: [1] -0.021 | [2] -0.208 | [3] 0.062 | [4] 0.163 | [5] -0.107 | [6] 0.259 | [7] 0.08 | [8] 0.033 | [9] -0.084 | [10] 0.056 | [11] -0.144 | [12] 0.171 | [13] -0.084 | [14] -0.007 | [15] 0.033 | [16] 0.081 | [17] 0.027 | [18] 0.019

COc1ccc(Cn2ccc3ccc(C(=O)NO)cc32)cc1
inactive: [1] 0.013 | [19] -0.033 | [2] -0.019 | [3] 0.072 | [4] -0.098 | [5] -0.065 | [6] -0.019 | [7] 0.018 | [8] 0.037 | [9] -0.269 | [10] -0.028 | [11] 0.3 | [12] 0.006 | [13] -0.002 | [14] 0.069 | [15] 0.008 | [16] 0.026 | [17] 0.094 | [18] -0.009

COc1cc(Nc2ncc3c(n2)-c2ccc(Cl)cc2C(c2c(F)cccc2OC)=NC3)ccc1C(=O)O [alisertib]
inactive: [1] -0.065 | [2] -0.066 | [3] -0.211 | [4] -0.134 | [5] -0.009 | [6] 0.419 | [7] 0.017 | [8] 0.19 | [9] 0.086 | [10] 0.012 | [11] -0.001 | [12] -0.041 | [13] -0.028 | [14] -0.062 | [15] 0.021 | [20] 0.136 | [16] -0.154 | [18] -0.085

CCN(CCCOc1ccc2c(Nc3cc(CC(=O)Nc4cccc(F)c4)[nH]n3)ncnc2c1)CCOP(=O)(O)O [barasertib]
inactive: [1] 0.097 | [2] -0.127 | [3] -0.006 | [4] 0.026 | [5] -0.08 | [6] -0.041 | [7] 0.03 | [8] 0.051 | [9] 0.121 | [10] 0.003 | [11] 0.006 | [12] 0.114 | [13] -0.002 | [14] -0.01 | [15] 0.049 | [20] -0.048 | [16] -0.043 | [17] -0.105 | [18] -0.05

O=C1NC(=O)C(c2cnc3ccccn23)=C1c1cn2c3c(cc(F)cc13)CN(C(=O)N1CCCCC1)CC2
inactive: [1] -0.02 | [2] 0.126 | [3] 0.011 | [4] -0.087 | [5] 0.032 | [6] 0.01 | [7] 0.026 | [8] -0.079 | [9] -0.064 | [10] -0.04 | [11] -0.095 | [12] -0.239 | [13] -0.025 | [14] -0.013 | [15] -0.043 | [16] -0.226 | [17] 0.196 | [18] 0.03

CN(CCOc1ccc(C[C@@H]2SC(=O)NC2=O)cc1)c1ccccn1 (racemic) [rosiglitazone]
inactive: [1] 0.062 | [2] -0.074 | [3] 0.013 | [4] 0.005 | [5] 0.003 | [6] 0.027 | [7] 0.047 | [8] 0.029 | [9] -0.048 | [10] 0.038 | [11] 0.012 | [12] 0.019 | [13] 0.008 | [14] -0.015 | [15] 0.063 | [20] 0.063 | [16] 0.103 | [17] 0.052 | [18] -0.036
